Test results published in PubChem BioAssay.
Unmarked numbers belong to inactive results. No rule for the calls is given here.

Target: Pantothenate synthetase (Mycobacterium tuberculosis (strain ATCC 25618 / H37Rv)) (UniProt P9WIL5)
Test: Recombinant Mtb pantothenate synthetase (PanC) inhibitors, coupled enzyme, confirmatory (AID 375);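 also: 0% = full reaction with vehicle and 100% = no enzyme background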
Details: coupled enzyme assay; at 10 µM, hits give high values

Sequence of Pantothenate synthetase (Mycobacterium tuberculosis (strain ATCC 25618 / H37Rv)) (P9WIL5 whole entry, looked up): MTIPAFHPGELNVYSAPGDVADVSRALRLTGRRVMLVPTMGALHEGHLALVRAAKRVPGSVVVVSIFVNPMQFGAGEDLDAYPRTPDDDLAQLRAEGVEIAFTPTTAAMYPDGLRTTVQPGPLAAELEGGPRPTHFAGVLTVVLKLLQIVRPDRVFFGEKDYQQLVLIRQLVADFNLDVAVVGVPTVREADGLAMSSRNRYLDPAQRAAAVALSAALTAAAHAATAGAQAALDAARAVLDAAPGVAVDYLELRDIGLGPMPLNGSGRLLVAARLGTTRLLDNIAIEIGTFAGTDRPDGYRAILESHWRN

Row | Structure (SMILES) | inhibition [%]
1 | COc1cccc(OCCn2ccnc2)c1 | 4
2 | Nc1cccc(C(=O)O)c1 | 0
3 | COc1ccc(OC)c(NS(=O)(=O)Cc2ccccc2)c1 | 0
4 | Cc1ccc(-n2nnnc2SCC(=O)N2CCc3ccccc3C2)cc1 | 4
5 | CC(C)[N+](C)(CCOC(=O)C1c2ccccc2Oc2ccccc21)C(C)C | 0
6 | CCOC(=O)c1cccc(NC(=O)CSc2nnc(-c3cccnc3)n2CC)c1 | 0
7 | CCN1CCN(C(=O)c2ccc3c(=O)n(CCC4=CCCCC4)c(=O)[nH]c3c2)CC1 | 0
8 | COc1ccc(Cn2nnnc2C(c2cccs2)N2CCOCC2)cc1 (stereo not drawn) | 3
9 | COc1ccc(S(=O)(=O)N2CCCC2C(=O)Nc2ccc(O)cc2)cc1 (stereo not drawn) | 0
10 | COc1cccc(NC(=O)CSc2nnc(-c3cc(-c4ccccn4)nc4ccccc34)o2)c1 | 2
11 | O=C(Nc1ccncc1)c1cncc(Br)c1 | 0
12 | CCC(C)NC(=O)c1cc(CC(C)C)on1 (stereo not drawn) | 2
13 | CCC1SC2=NC(C)=C(C(=O)OC)C(c3ccc(C)cc3)N2C1=O (stereo not drawn) | 7
14 | CCOC(=O)C1=C(C)NC(=O)C(C#N)C1c1ccco1 (stereo not drawn) | 5
15 | COC(=O)c1c(C(=O)OC)n(CCCN)c2ccc(C)cc12 | 9
16 | CCCCC(O)(C(NC=O)C(=O)OC)C(F)(F)F (stereo not drawn) | 2
17 | Cc1ccc(CC23CN4CCN(CC(C4)C2O)C3)c(C)c1 (stereo not drawn) | 1
18 | CNC(=O)CC(C(=O)O)c1ccc(OCC(C)C)cc1 (stereo not drawn) | 1
